Drawing on PubChem BioAssay (NCI), this text covers growth for 8 molecules.

Compounds without any hit were thinned out: in the full panel of roughly 83,000, 20% have a hit.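 In brief: 96-well plates, 48 h treatment, single concentration, percent growth endpoint.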 Unmarked numbers belong to inactive results. Calls of active or inactive are those of the source. The calls were made as follows: active = growth percent below 10; inactive = the rest.

Among the test systems are NCI-H23 lung; NCI-H226 lung; NCI-H322M lung; HOP-62 NSCLC; NCI-H460 lung; HOP-92 NSCLC; NCI-H522 lung; A549/ATCC NSCLC; 786-0 renal; COLO 205 colon; DU-145 prostate; K-562 leukemia; MALME-3M melanoma; MDA-MB-231 breast; RXF 393 renal; SF-268 CNS; SF-295 CNS; SF-539 CNS; UACC-257 melanoma; M14 melanoma.
Holding throughout (experiment): NCI-60 one-dose screen, 48 h (100 = growth as untreated, 0 = no growth, -100 = all killed)
Holding throughout (details): 10 µM unless noted

`Cc1ccc2nc(CN(CCN(Cc3nc4ccc(C)cc4[nH]3)Cc3nc4ccc(C)cc4[nH]3)Cc3nc4ccc(C)cc4[nH]3)[nH]c2c1`: the growth is -57.3% (active) in the assay with NCI-H23 lung; -97.1% (active) in the assay on NCI-H226 lung; -95.7% (active) in the assay on NCI-H322M lung; -93.3% (active) in the assay with HOP-62 NSCLC; -94.8% (active) in the assay on NCI-H460 lung; -80.7% (active) in the assay on HOP-92 NSCLC. Also, the growth is -86.4% (active) in the assay on NCI-H522 lung; -89.1% (active) in the assay with A549/ATCC NSCLC; -97.3% (active) in the assay on 786-0 renal; -93.4% (active) in the assay on COLO 205 colon; -99.6% (active) in the assay on DU-145 prostate; -25.7% (active) in the assay on K-562 leukemia. In addition, the growth is -70.4% (active) in the assay with MALME-3M melanoma; -81.7% (active) in the assay on MDA-MB-231 breast; -92.5% (active) in the assay with RXF 393 renal; -85% (active) in the assay on SF-268 CNS; -86.8% (active) in the assay with SF-295 CNS; -99.7% (active) in the assay with SF-539 CNS. Moreover, the growth in the assay on UACC-257 melanoma is -91.8% (active); in the assay on M14 melanoma, -79.4% (active).

As to `CC(C)c1[nH]ncc1-c1nc2ccc3[nH]ncc3c2c2c1CCCC2`, the growth in the assay on NCI-H23 lung is 32.7%; with NCI-H226 lung, 35.5%; in the assay with NCI-H322M lung, 39.7%; with HOP-62 NSCLC, 30.5%; with NCI-H460 lung, 16.1%; with HOP-92 NSCLC, 58.5%. In addition, the growth is 41% in the assay with NCI-H522 lung; 13.9% in the assay with A549/ATCC NSCLC; 23.2% with 786-0 renal; 7.79% (active) with COLO 205 colon; 33.9% with DU-145 prostate; 42% in the assay with K-562 leukemia. The growth was 52.6% in the assay with MALME-3M melanoma; 35.6% in the assay with MDA-MB-231 breast; -8.2% (active) with RXF 393 renal; 36.7% in the assay on SF-268 CNS; 43.1% with SF-295 CNS; 23% with SF-539 CNS. Besides, the growth in the assay with UACC-257 melanoma is 44%; with M14 melanoma, 37.1%.

With `COc1ccc2[nH]c(C(=O)OCc3ccc4cccc(O)c4n3)cc2c1`, the growth is -3.84% (active) in the assay with NCI-H23 lung; -68.1% (active) with NCI-H226 lung; 62.7% in the assay with NCI-H322M lung; 35% in the assay on HOP-62 NSCLC; 7.31% (active) in the assay with NCI-H460 lung; -78.2% (active) in the assay with HOP-92 NSCLC. Further, the growth is -66.9% (active) in the assay on NCI-H522 lung; 21.2% in the assay with A549/ATCC NSCLC; -76.1% (active) in the assay on 786-0 renal; -69.1% (active) in the assay with COLO 205 colon; -91.8% (active) in the assay on DU-145 prostate; -3.39% (active) in the assay with K-562 leukemia. Also, the growth with MALME-3M melanoma is -76.2% (active); in the assay with MDA-MB-231 breast it was -70.8% (active); in the assay with RXF 393 renal, -92.2% (active); in the assay on SF-268 CNS it was -65.6% (active); in the assay with SF-295 CNS, 73.7%; with SF-539 CNS it was -92.7% (active). Further, the figures for the growth with UACC-257 melanoma and in the assay with M14 melanoma were -70.7% (active) and -75.6% (active), respectively.

As to `CCSc1ccc([C@@H]2[C@@H](N)C(=O)N2c2cc(OC)c(OC)c(OC)c2)cc1`, the growth in the assay on NCI-H23 lung was 35.9%; with NCI-H226 lung, 59.4%; with NCI-H322M lung, 45.7%; in the assay with HOP-62 NSCLC, 41.8%; in the assay on NCI-H460 lung, 12.2%; in the assay with HOP-92 NSCLC, 113%. Besides, the growth in the assay on NCI-H522 lung is 18.7%; with A549/ATCC NSCLC it was 30.5%; in the assay with 786-0 renal, 31.7%; in the assay on COLO 205 colon it was -5.46% (active); with DU-145 prostate it was 23.7%; in the assay on K-562 leukemia, 7.64% (active). The growth in the assay with MALME-3M melanoma was 63.8%; in the assay with MDA-MB-231 breast it was 41%; in the assay with RXF 393 renal it was -17% (active); with SF-268 CNS, 54.6%; in the assay with SF-295 CNS it was 10.2%; with SF-539 CNS, -22.6% (active). The values for the growth with UACC-257 melanoma and in the assay with M14 melanoma were 67.7% and -15.5% (active), respectively.

As for `COCCOCCOCc1n(Cc2ccc3ccccc3n2)c2ccccc2[n+]1Cc1ccc2ccccc2c1`, the growth is 1.03% (active) with NCI-H23 lung; 28.1% in the assay with NCI-H226 lung; 26.8% in the assay on NCI-H322M lung; 11.7% with HOP-62 NSCLC; 7.94% (active) in the assay on NCI-H460 lung; -18.2% (active) with HOP-92 NSCLC. For the same molecule, the growth is 0.793% (active) with NCI-H522 lung; 22.5% in the assay on A549/ATCC NSCLC; 21.2% with 786-0 renal; -73.3% (active) with COLO 205 colon; 24.6% with DU-145 prostate; 2.47% (active) in the assay on K-562 leukemia. Moreover, the growth with MALME-3M melanoma was -7.52% (active); in the assay with MDA-MB-231 breast, 8.58% (active); in the assay with RXF 393 renal, -19.9% (active); in the assay on SF-268 CNS it was 20%; with SF-295 CNS, -12.3% (active); in the assay on SF-539 CNS it was 15.8%. For the same molecule, the growth was -8.67% (active) in the assay with UACC-257 melanoma and -0.723% (active) in the assay on M14 melanoma.

With `COc1c(-c2cc(-c3ccc(C)o3)[nH]c(=O)n2)c(O)cc2occc12`, the growth with NCI-H23 lung is 68.8%; with NCI-H226 lung it was 67.3%; in the assay with NCI-H322M lung, 90.7%; in the assay with HOP-62 NSCLC, 52.1%; with NCI-H460 lung, 44.4%; with HOP-92 NSCLC, 67.3%. The growth with NCI-H522 lung is 36.1%; in the assay with A549/ATCC NSCLC, 47.1%; in the assay on 786-0 renal it was 93.9%; in the assay on COLO 205 colon it was 104%; in the assay on DU-145 prostate, 78.2%; in the assay with K-562 leukemia, 16.8%. For the same molecule, the growth in the assay on MALME-3M melanoma is 69.2%; in the assay with MDA-MB-231 breast, 70.8%; in the assay on RXF 393 renal it was 56.3%; in the assay on SF-268 CNS, 69.8%; in the assay on SF-295 CNS, 77.6%; with SF-539 CNS, 69.9%. In addition, the growth was 78.7% in the assay with UACC-257 melanoma and 44.7% in the assay on M14 melanoma.

For `N#Cc1nc(-c2ccc(Cl)cc2)cc(-c2ccc(Nc3nc(N4CCCCC4)nc(N4CCCCC4)n3)cc2)c1N`, the growth is 92.1% in the assay with NCI-H23 lung; 71.2% in the assay on NCI-H226 lung; 109% with NCI-H322M lung; 94.8% with HOP-62 NSCLC; 104% with NCI-H460 lung; 101% in the assay with HOP-92 NSCLC. In addition, the growth was 96.9% in the assay on NCI-H522 lung; 106% in the assay on A549/ATCC NSCLC; 103% in the assay with 786-0 renal; 113% in the assay on COLO 205 colon; 105% in the assay with DU-145 prostate; 105% in the assay on K-562 leukemia. Further, the growth is 107% in the assay with MALME-3M melanoma; 114% with MDA-MB-231 breast; 115% in the assay with RXF 393 renal; 101% in the assay on SF-268 CNS; 101% with SF-295 CNS; 103% with SF-539 CNS. For the same molecule, the growth in the assay with UACC-257 melanoma is 105%; in the assay with M14 melanoma, 104%.

For the molecule `CN(C)CCOc1nc2c3ccncc3cc(-c3cccc(Cl)c3)c2c2cnccc12`, the growth in the assay with NCI-H23 lung was 29.7%; in the assay on NCI-H226 lung it was 35%; in the assay on NCI-H322M lung, 44.1%; in the assay on HOP-62 NSCLC, 43.5%; in the assay with NCI-H460 lung it was 10.5%; with HOP-92 NSCLC, 56.2%. Also, the growth in the assay on NCI-H522 lung is 31.9%; with A549/ATCC NSCLC, 16.4%; in the assay with 786-0 renal, 33.4%; in the assay on COLO 205 colon, 13.8%; in the assay with DU-145 prostate, 30.7%; with K-562 leukemia, -34.7% (active). Also, the growth with MALME-3M melanoma was 40.1%; in the assay with MDA-MB-231 breast it was 24%; with RXF 393 renal, 1.01% (active); in the assay on SF-268 CNS, 35.1%; in the assay with SF-295 CNS it was 31.6%; in the assay on SF-539 CNS, 32%. The growth in the assay with UACC-257 melanoma is 47.3%; in the assay on M14 melanoma, 26%.
